Experimental data published in PubChem BioAssay (NCI).
Compounds without any hit were thinned out: in the full panel of roughly 79,000, 15% have a hit. Calls of active or inactive are those of the source. No stated cut-off is given here; in the data, active means growth inhibition above about 70%; inactive means the rest.

Tests used:
[1] = NCI Yeast Anticancer Drug Screen. Data for the rad50 strain (AID 155);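 further: 0% = growth of vehicle-only cultures of the same strain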; conditions: S. cerevisiae rad50 strain growth inhibition; at 50.0 µM; hits give high values
Summary of the method: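 Cells are treated with compound, grown, and their growth is then scored against vehicle-only cultures of the same repair-deficient yeast strain.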

[2] = NCI Yeast Anticancer Drug Screen. Data for the mec2-1 strain (AID 157); conditions: S. cerevisiae mec2-1 strain, at 50.0 µM, hits give high values
Summary of the method: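 Using mec2-1 yeast: add compound, measure growth, express inhibition versus vehicle-treated cultures.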

[3] = NCI Yeast Anticancer Drug Screen. Data for the sgs1 mgt1 strain (AID 161);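 further: 0% = growth of cultures given vehicle only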; conditions: S. cerevisiae sgs1 mgt1 strain, at 50.0 µM, hits give high values
Summary of the method: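 Yeast cells carrying a defined DNA-repair defect were exposed to test compounds. Growth inhibition was measured relative to vehicle-treated controls.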

[4] = NCI Yeast Anticancer Drug Screen. Data for the cln2 rad14 strain (AID 165);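 further: 0% = growth equal to vehicle treated cultures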; conditions: S. cerevisiae cln2 rad14 strain, at 50.0 µM, hits give high values
Summary of the method: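 Yeast strain cln2 rad14, bearing defects in cell cycle control and DNA repair, serves as the test system; values reflect growth inhibition compared with vehicle.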

[5] = NCI Yeast Anticancer Drug Screen. Data for the bub3 strain (AID 167); conditions: S. cerevisiae bub3 mutant strain, at 50.0 µM, hits give high values
Summary of the method: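 Part of a panel of yeast mutants defective in DNA damage repair or cell cycle regulation. Each strain is grown with compound, and inhibition is calculated relative to solvent-treated cultures.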

[6] = NCI Yeast Anticancer Drug Screen. Data for the mlh1 rad18 strain (AID 175); conditions: S. cerevisiae mlh1 rad18 strain growth inhibition; at 50.0 µM; hits give high values
Summary of the method: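 Steps: expose repair-defective yeast to compound; measure growth; express inhibition against vehicle-treated controls.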

Measured: growth inhibition

O=C1C(Cl)C(c2ccccc2)N1n1cnc2ccccc2c1=O (configuration not stated)
inactive: [1] -16.2% | [2] -2.15% | [3] -24.1% | [4] -3.3% | [5] 3.9% | [6] -12.7%

CN1c2ccccc2Nc2cc(C#N)ccc21
inactive: [1] -0.7% | [2] -8.3% | [3] 14.8% | [4] -30.4% | [5] 19.2% | [6] 5.7%

CCOC(=O)CC(C(=O)OCC)c1ccccc1 (configuration not stated)
inactive: [1] -3.4% | [2] 10.2% | [3] -5.4% | [4] -6.35% | [5] 9.85% | [6] -19.4%

COc1ccc(/C(=N/N)c2ccccc2)cc1
inactive: [1] 3.6% | [2] -40.5% | [3] -23.6% | [4] -42.4% | [5] -18.8% | [6] -2.15%

CCOC(=O)C(Nc1cccc2ccccc12)C(=O)OCC
inactive: [1] 0.5% | [2] 19.1% | [3] 9.3% | [4] -5.2% | [5] 46.2% | [6] 25.7%

CC1(CCN2CCCC2)NC(=O)NC1=O (configuration not stated)
inactive: [1] 15.9% | [2] -20.3% | [3] -5.25% | [4] 1.05% | [5] 3.4% | [6] 10.9%

CC(=O)NC(C(=O)NC(CSCc1ccccc1)C(=O)O)=C(C)C (configuration not stated)
inactive: [1] -2.05% | [2] -13.5% | [3] 8.9% | [4] 3.1% | [5] -36.4% | [6] -11.3%

CCOC(=O)Nc1ccc2c(c1Cl)C(=O)c1ccccc1C2=O
inactive: [1] -6.85% | [2] -18.1% | [3] -0.2% | [4] 5.65% | [5] 14.3% | [6] -15.6%

O=C1NS(=O)(=O)c2cc(Cl)ccc21
inactive: [1] -34.3% | [2] -22.1% | [3] -23.8% | [4] -18.4% | [5] -1.85% | [6] -12.8%

O=S(=O)(O)c1cccc2ccc(O)cc12
inactive: [1] -4.05% | [2] -4.1% | [3] -2.05% | [4] -36.8% | [5] -11.1% | [6] 43.6%

Cc1ccccc1/C=N/NC(=O)c1cccc2ccccc12
inactive: [1] -6.85% | [2] 0.8% | [3] -10.8% | [4] -23% | [5] 0.75% | [6] 0.6%

COc1ccc(-c2cc(-c3ccccc3)n(-c3ccccc3)n2)cc1
inactive: [1] -0.9% | [2] 15.1% | [3] 7.2% | [4] -2.85% | [5] 0.8% | [6] -15.4%

CC(O)C1NC(=S)N(c2ccccc2)C1=O (configuration not stated)
inactive: [1] 17.4% | [2] 21% | [3] 20.8% | [4] -20.2% | [5] -14.4% | [6] 46%

CCC(=O)N1NC(=O)C(CC)(CC)C1=O
inactive: [1] -1.95% | [2] -26.2% | [3] 11.1% | [4] 10.7% | [5] -2.3% | [6] -35.6%

Cc1cccc2c1Oc1ccccc1C2NC(=O)c1ccc([N+](=O)[O-])cc1 (configuration not stated)
inactive: [1] -19.4% | [2] -15.4% | [3] -34.5% | [4] -0.9% | [5] -23.4% | [6] -18%

CC(=O)OC1OC(COC(c2ccccc2)(c2ccccc2)c2ccccc2)C(OCc2ccccc2)C(OCc2ccccc2)C1OC(C)=O (configuration not stated)
inactive: [1] -14.3% | [2] -18.1% | [3] -21.1% | [4] 13.3% | [5] 0.45% | [6] 1.65%

CC(=O)[C@@]1(c2ccccc2)N(C(=O)c2ccccc2)[C@@]1(C)C(=O)c1ccccc1
inactive: [1] 22.1% | [2] 2.25% | [3] 14.4% | [4] 53.1% | [5] 3.85% | [6] -0.75%

c1ccc(CCCOCCCc2ccccc2)cc1
inactive: [1] 24.9% | [2] 14.8% | [3] 9.15% | [4] 7.4% | [5] 51.2% | [6] 22.4%

CCCCCCC1CCCCC1
inactive: [1] -35% | [2] -41.7% | [3] -29% | [4] 19.9% | [5] -28.8% | [6] -20%

COc1cccc(C2c3cc4c(cc3OC(N3CCCCC3)C2C)OCO4)c1O (configuration not stated)
inactive: [1] -22.5% | [2] -31.1% | [3] 0.15% | [4] 18.9% | [5] -2.5% | [6] 0.1%

C=CNC(=O)NC(=O)CSc1nnc(-c2ccccc2NC(=O)C(F)(F)F)c(=O)[nH]1
inactive: [1] 5.7% | [2] -4.95% | [3] -4% | [4] 14.9% | [5] 30.9% | [6] 5.4%

CN(C/C=C/CN(C)C(=S)Nc1ccccc1)C(=S)Nc1ccccc1
inactive: [1] -19.1% | [2] 13.1% | [3] -20.5% | [4] -2.65% | [5] 2.85% | [6] 5.65%

N#Cc1nc(CCC(C(=O)O)N2C(=O)c3ccccc3C2=O)oc1N (configuration not stated)
inactive: [1] 3.55% | [2] 15.2% | [3] -12.1% | [4] -0.55% | [5] -9.15% | [6] -46.9%

Cc1cc(C)c2c(c1)CSCc1cc(C)cc(C)c1-2
inactive: [1] 15.7% | [2] -2.65% | [3] 19.1% | [4] 10% | [5] 1.05% | [6] 16.1%

CCOC(=O)C1C=CC(C)N(C(=O)OCC)N1C(=O)OCC (configuration not stated)
inactive: [1] 0.35% | [2] 2.45% | [3] 7.5% | [4] -2.3% | [5] 49.9% | [6] -13.7%

O=C(Nc1ccccc1Cl)Oc1ccc(Cl)cc1Cl
inactive: [1] 3.5% | [2] 20.1% | [3] 7.4% | [4] -15.1% | [5] -6.05% | [6] -9.45%

CC1(C)C(CC(=O)O)CC1C(=O)O (configuration not stated)
inactive: [1] 10.4% | [2] -0.7% | [3] -27.4% | [4] 11.2% | [5] -34.6% | [6] -1.4%

CCOc1ccc(/C=C2\N=C(c3ccccc3)OC2=O)cc1OC
inactive: [1] 8.5% | [2] 12.5% | [3] 4% | [4] 0.75% | [5] 5.85% | [6] 2.4%

COC(=O)C(=O)C1CCc2c(C(=O)OC)nc3[nH]n(-c4ccccc4)c(=O)c3c21 (configuration not stated)
inactive: [1] 12.1% | [2] -14.3% | [3] 4.2% | [4] -30.2% | [5] 25.1% | [6] 0.25%

Brc1ccc2nc(-c3ccccc3)c3ccccc3c2c1
inactive: [1] -13.7% | [2] -0.45% | [3] -2.35% | [4] -25.4% | [5] 14.8% | [6] -2.65%

CC(=O)Nc1ccc(S(=O)(=O)CO)cc1
inactive: [1] 19.4% | [2] 16.9% | [3] 19.6% | [4] 6.55% | [5] -0.3% | [6] 16.8%

COc1ccc2cc1Oc1cc3c(cc1OC)CC[N+](C)(C)C3Cc1ccc(cc1)Oc1c(OC)c(OC)cc3c1C(C2)[N+](C)(C)CC3 (configuration not stated)
inactive: [1] -29.4% | [2] -16.4% | [3] -46.2% | [4] 10.8% | [5] -22.9% | [6] -19.3%

O=c1[nH]c(=O)n(C2OC(CO)C(O)C2O)cc1NN=NCc1ccccc1 (configuration not stated)
inactive: [1] -10.1% | [2] -13.7% | [3] -11.2% | [4] 4.9% | [5] -4.5% | [6] -10.9%

Cc1ccc2c(c1)-c1c3c(nn1C)-c1ccccc1SC3O2 (configuration not stated)
inactive: [1] -0.35% | [2] -7.75% | [3] -13.1% | [4] -3.6% | [5] -5.75% | [6] 9.15%

CCOC(CNCc1ccncc1)OCC
inactive: [1] -19.8% | [2] -20.3% | [3] -26.8% | [4] 4.9% | [5] -31% | [6] -10.9%

CC1(CO)CSC(Nc2ccc(F)cc2)=N1 (configuration not stated)
inactive: [1] -7.4% | [2] -11.1% | [3] 14.8% | [4] 14.8% | [5] 2.4% | [6] 3.35%

O=C1CSc2nc3c(I)cc(I)cc3c(=O)n21
inactive: [1] 2.65% | [2] 6.2% | [3] -0.75% | [4] -25.1% | [5] -7.3% | [6] -0.6%
